Results on seven compounds are retold here after PubChem BioAssay (NCATS).

The target of test [1] is Lysosomal acid glucosylceramidase (Homo sapiens) (UniProt P04062). Description: Glucocerebrosidase-p2 (AID 348; in the data active means potency below about 10 µM; further: potency means the concentration at half of the fitted maximal effect). As to conditions: purified GBA, blue fluorogenic substrate, 40 min. In a few lines:
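Compounds titrated from 0.6 nM upwards against 0.2 nM enzyme in pH 5.9 citric acid/KH2PO4, taurocholate, tween-20; blue fluorogenic substrate 80 uM, 40 min room temperature, stopped and read Ex 365/Em 440 for AC50.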

The nature of test [2]: AP1 Signaling Pathway (AID 357).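 Further: ME-180 reporter cells stimulated with EGF at its EC50 level; on the % scale 0 is the no-effect control and ±100 the full control effect.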 As to conditions: ME-180 AP-1-bla reporter, EGF-induced, beta-lactamase ratio, 5 h; at 7.69 µM (top of the series) unless noted. In a few lines:
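A ratiometric CCF4 readout (405 nm excitation; 460 and 530 nm emission) quantified AP-1-driven beta-lactamase in ME-180 cells after 5 h with compound and EC50 EGF; AC50 values were derived for activators and inhibitors.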

The target of test [3] is Cytochrome P450 1A2 (Homo sapiens) (UniProt P05177). Description: p450-cyp1a2 (AID 410; calls by dose curve; further: potency means the concentration at half of the fitted maximal effect). The conditions noted are these: recombinant CYP1A2, luciferin-ME demethylation, luminescence; series mostly up to 11.4 µM. In outline: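 20nM CYP1A2 with 100uM Luciferin-ME (at Km) in 100mM KPO4; compound preincubated 10 min, NADPH regeneration added, 60 min at room temperature. Luciferin quantified by luminescence after detection reagent; normalized to 57 uM furafylline.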

Test [4] is described as follows: NFAT Signaling Pathway (AID 444).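 Further: carbachol stimulus at about its EC50 of 1 µM final; on the % scale 0 is the no-effect control and ±100 the full control effect.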 The conditions noted are these: Jurkat NFAT-bla M1, carbachol, beta-lactamase ratio, 5 h; at 7.69 µM (top of the series) unless noted. In a few lines:
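Jurkat cells with NFAT-driven β-lactamase reporter and co-expressed M1 receptor, stimulated with carbachol (final 1 uM, ~EC50), compound titration, 5 h at 37 °C. CCF4 loaded 1 h at RT; 460/530 nm ratio gave %activity and AC50.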

A short description of test [5]: Stat Signaling Pathway (AID 446).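 Further: ME-180 cervical cancer cells given 40 pM IL-6 alongside compound; SIE-controlled beta-lactamase reporter measured as 460/530 nm FRET emission ratio; on the % scale 0 is the no-effect control and ±100 the full control effect.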 The conditions noted are these: ME-180 (cervical carcinoma) SIE beta-lactamase reporter, IL-6 stimulated, 5 h; at 7.69 µM (top of the series) unless noted. In outline:
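ME-180 cells carrying a SIE-driven beta-lactamase reporter are stimulated with 40 pM IL-6 for 5 h at 37C in the presence of compound. The 460/530 nm FRET substrate ratio is read after 2.5 h at RT. Data are normalised to 300 pM IL-6 and to 125 nM JAK inhibitor controls.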

In test [6] the target is Glucocorticoid receptor (Homo sapiens) (UniProt P04150). Kind of test: GR-GFP Redistribution (AID 450;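 active means compounds whose dose series gives a full or clear partial fitted curve of increased nuclear translocation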; further: potency means the concentration at half of the fitted maximal effect). As to conditions: U2OS GR-GFP nuclear translocation, laser cytometry, 2 h.
The target of test [7] is Mitogen-activated protein kinase 10 (Mus musculus) (UniProt Q61831). Kind of test: JNK3 AlphaScreen Assay (AID 530).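 Further: kinase came from lysate of stimulated human HepG2 cells; signal reports phosphorylation of biotinylated GST-cJun 1-79 at Ser73 with 10 µM ATP; on the % scale 0 is the no-effect control and ±100 the full control effect.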 The conditions noted are these: JNK3 lysate, c-Jun phosphorylation; series mostly up to 11.4 µM. In a few lines: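 Pre-activated (IL-1β/TNFα) JNK3 in HepG2 lysates phosphorylates biotin-GST-cJun(1-79), 10 uM ATP; anti-phospho-cJun(Ser73) AlphaScreen read at room temperature, pH 7.6 Tris buffer. Compounds pre-incubated 15 min as titrations.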
For orientation: Bead proximity is the source of the signal in Alpha formats.

Test [8] concerns the target 3',5'-cyclic-AMP phosphodiesterase 4B (Homo sapiens) (UniProt Q07343). Kind of test: qHTS Assay for Inhibitors of PDE-IV (AID 607; active means well fitted activation curve with a large enough effect in the main read-out, with a control signal flat, not every such curve was filed as active; further: % of control where 0% means no effect). The conditions noted are these: HEK293 ACTOne CNG channel cells, membrane potential fluorescence; series mostly up to 22.9 µM. In a few lines:
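HEK293 ACTOne cells with CNG channel (1000/well), endogenous PDE4; membrane potential dye, compounds up to 22.9 uM final. Fluorescence Ex 535/Em 590; RO 20-1724 (100 uM final) as reference.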
On the technique in general: Quantitative high-throughput screening tests each substance at several concentrations.

The target in test [9] is Cytochrome P450 2C19 (Homo sapiens) (UniProt P33261). Description: qHTS Assay for Inhibitors and Substrates of Cytochrome P450 2C19 (AID 899; active means well fitted curve in the direction sought with a large enough effect; an effect the other way counts as inactive or inconclusive; further: nearly all actives have a fitted effect of over 60% in size; further: potency means the concentration at half of the fitted maximal effect). As to conditions: recombinant CYP2C19, luciferin-H EGE luminescence; series mostly up to 11.4 µM. In outline:
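5 nM human CYP2C19 with 10uM Luciferin-H EGE (at KM) in 50mM KPO4, compound preincubated 10 min at 37C, then NADPH regeneration for 60 min at 37C. Luciferin read by luminescence after detection reagent; normalized to 57uM ketoconazole as full inhibition.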

Test [10] concerns the target Cytochrome P450 2D6 (Homo sapiens) (UniProt P10635). Kind of test: qHTS Assay for Inhibitors and Substrates of Cytochrome P450 2D6 (AID 891; active means well fitted curve in the direction sought with a large enough effect; an effect the other way counts as inactive or inconclusive; further: potency means the concentration at half of the fitted maximal effect; nearly all actives have a fitted effect of over 60% in size). As to conditions: recombinant CYP2D6, luciferin-ME EGE luminescence; series mostly up to 11.4 µM. In outline: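 Human CYP2D6 (5 nM) with 30 uM Luciferin-ME EGE (at Km) in 100 mM KPO4, compound preincubated 10 min, then NADPH regeneration system for 60 min at room temperature. Luciferin read by luminescence; normalized to 1.43 uM quinidine.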

Test [11] addresses Glucocorticoid receptor (Homo sapiens) (UniProt P04150). Description: GR-EFC Redistribution (AID 451; calls by dose curve; further: potency means the concentration at half of the fitted maximal effect). As to conditions: CHO-K1 GR-EFC translocation, beta-gal luminescence, 2 h. In outline: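 CHO-K1 cells expressing nuclear EA and GR-ED fragments of b-gal; compounds titrated up to 46 uM final, 2 h at 37 C. GR nuclear translocation read as complemented b-gal luminescence after 1 h RT detection.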

In test [12] the target is Cytochrome P450 2C9 (Homo sapiens) (UniProt P11712). Description: qHTS Assay for Inhibitors and Substrates of Cytochrome P450 2C9 (AID 883; active means well fitted curve in the direction sought with a large enough effect; an effect the other way counts as inactive or inconclusive; further: potency means the concentration at half of the fitted maximal effect; nearly all actives have a fitted effect of over 60% in size). As to conditions: recombinant CYP2C9, luciferin-H luminescence, 60 min; series mostly up to 11.4 µM. In a few lines: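 Human CYP2C9 (10nM) with Luciferin-H at 100uM (its KM) in 25mM KPO4; compound preincubated 10 min at 37C, then NADPH regeneration for 60 min at 37C. Luciferin read by luminescence after detection reagent; normalized to 57uM sulphaphenazole as full inhibition.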

Test [13] deals with Cytochrome P450 3A4 (Homo sapiens) (UniProt P08684). Description: qHTS Assay for Inhibitors and Substrates of Cytochrome P450 3A4 (AID 884; active means well fitted curve in the direction sought with a large enough effect; an effect the other way counts as inactive or inconclusive; further: potency means the concentration at half of the fitted maximal effect; nearly all actives have a fitted effect of over 50% in size). As to conditions: recombinant CYP3A4, Luciferin-PPXE luminescence; series mostly up to 57.1 µM. In outline: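 20 nM human CYP3A4 with 25 uM Luciferin-PPXE (at KM) in 200 mM KPO4, preincubated 10 min with compound; NADPH regeneration started a 60 min RT reaction. Luciferin detected by luminescence, normalized to 57 uM ketoconazole as full inhibition.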

For test [14] the target is unchanged. Kind of test: qHTS Assay for Activators of Cytochrome P450 3A4 (AID 885; active means well fitted curve in the direction sought with a large enough effect; an effect the other way counts as inactive or inconclusive; further: nearly all actives have a fitted effect of over 65% in size). As to conditions: recombinant CYP3A4, Luciferin-PPXE luminescence, 60 min; series mostly up to 11.4 µM. In a few lines: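 Human CYP3A4 (20 nM) with Luciferin-PPXE at 25 uM (its KM) in 200 mM KPO4; 10 min compound preincubation, then NADPH regeneration and 60 min reaction at RT. Luciferin read by luminescence; normalized to 57 uM ketoconazole full inhibition.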

Test [15] can be described thus: qHTS profiling for inhibitors of Plasmodium falciparum proliferation (AID 504749; active means well fitted curve in the direction sought with a large enough effect; an effect the other way counts as inactive or inconclusive;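 further: 0% = DMSO vehicle and full inhibition = artemisinin control; nearly all actives have a fitted effect of over 60% in size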). The conditions noted are these: P. falciparum in erythrocytes, SYBR Green DNA, 72 h, at 28.7 µM (top of the series). In a few lines: (§1)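 P. falciparum-infected erythrocytes (0.3% parasitemia, 2.5% hematocrit) incubated with compound 72 h at 37 C, 5% CO2. Parasite DNA detected by SYBR Green after lysis, overnight at room temperature; normalised to 0.29 uM artemisinin and DMSO.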

Another test relates to CP192. The test is described as above. As to conditions: P. falciparum in erythrocytes, SYBR Green DNA, 72 h; series mostly up to 28.7 µM. In a few lines: as §1
A further test deals with CP194. The test is described as above. As to conditions: P. falciparum in erythrocytes, SYBR Green DNA, 72 h; series mostly up to 28.7 µM. In a few lines:
as §1

The test system of another test is CP203. The test is described as above. As to conditions: P. falciparum in erythrocytes, SYBR Green DNA, 72 h; series mostly up to 28.7 µM. In outline:
as §1

In a further test the test system is W2. The test is described as above. As to conditions: P. falciparum in erythrocytes, SYBR Green DNA, 72 h; series mostly up to 28.7 µM. In outline: as §1

Values without a mark were called inactive. Results filed as inconclusive are left out. The source made the active and inactive calls. Unless noted, the call rests on the fitted dose curve; in most records, active means well fitted curve in either direction with a large enough effect (not every such curve was filed as active); inconclusive means small, poorly fitted or top-dose-only effect, or another doubt; inactive means flat fitted curve, though single readings scatter. A value given as a limit tells only on which side of the number the result lay.

Glucocorticoid receptor (Homo sapiens), sequence (P04150 whole entry, looked up, the tested form may be a part): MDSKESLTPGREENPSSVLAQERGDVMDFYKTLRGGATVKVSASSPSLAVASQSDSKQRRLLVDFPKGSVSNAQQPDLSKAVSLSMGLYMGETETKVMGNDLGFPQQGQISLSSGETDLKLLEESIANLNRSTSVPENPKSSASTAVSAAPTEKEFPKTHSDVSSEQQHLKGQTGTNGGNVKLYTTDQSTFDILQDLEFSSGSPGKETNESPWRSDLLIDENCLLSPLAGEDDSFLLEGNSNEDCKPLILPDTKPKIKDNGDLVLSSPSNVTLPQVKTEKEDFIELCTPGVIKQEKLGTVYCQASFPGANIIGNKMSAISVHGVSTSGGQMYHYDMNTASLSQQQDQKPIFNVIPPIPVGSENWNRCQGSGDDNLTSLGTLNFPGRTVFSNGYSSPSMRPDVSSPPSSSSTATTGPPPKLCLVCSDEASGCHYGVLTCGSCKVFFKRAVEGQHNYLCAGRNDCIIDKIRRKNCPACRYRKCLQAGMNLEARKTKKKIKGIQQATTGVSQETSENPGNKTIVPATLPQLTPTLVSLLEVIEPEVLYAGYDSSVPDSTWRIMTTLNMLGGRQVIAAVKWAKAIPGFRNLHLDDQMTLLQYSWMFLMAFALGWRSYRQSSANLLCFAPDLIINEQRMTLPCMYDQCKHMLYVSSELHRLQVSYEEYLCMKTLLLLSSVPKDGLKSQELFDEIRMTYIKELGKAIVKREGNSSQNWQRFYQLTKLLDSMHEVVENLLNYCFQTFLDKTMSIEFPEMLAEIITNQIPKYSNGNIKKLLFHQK
Cytochrome P450 1A2 (Homo sapiens), sequence (P05177 whole entry, looked up): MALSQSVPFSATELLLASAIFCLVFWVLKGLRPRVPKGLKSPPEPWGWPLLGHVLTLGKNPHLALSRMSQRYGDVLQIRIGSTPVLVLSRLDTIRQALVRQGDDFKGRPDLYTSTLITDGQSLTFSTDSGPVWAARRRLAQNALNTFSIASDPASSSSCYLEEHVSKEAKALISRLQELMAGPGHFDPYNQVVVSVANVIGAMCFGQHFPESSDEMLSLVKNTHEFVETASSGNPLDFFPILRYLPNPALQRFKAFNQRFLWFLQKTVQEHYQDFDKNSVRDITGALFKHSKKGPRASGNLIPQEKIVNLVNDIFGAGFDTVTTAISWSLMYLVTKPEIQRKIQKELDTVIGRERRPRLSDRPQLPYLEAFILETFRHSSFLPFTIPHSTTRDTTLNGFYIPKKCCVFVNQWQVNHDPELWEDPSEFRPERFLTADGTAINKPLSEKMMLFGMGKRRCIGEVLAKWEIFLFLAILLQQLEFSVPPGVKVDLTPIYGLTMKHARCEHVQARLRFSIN
Lysosomal acid glucosylceramidase (Homo sapiens), sequence (P04062 whole entry, looked up): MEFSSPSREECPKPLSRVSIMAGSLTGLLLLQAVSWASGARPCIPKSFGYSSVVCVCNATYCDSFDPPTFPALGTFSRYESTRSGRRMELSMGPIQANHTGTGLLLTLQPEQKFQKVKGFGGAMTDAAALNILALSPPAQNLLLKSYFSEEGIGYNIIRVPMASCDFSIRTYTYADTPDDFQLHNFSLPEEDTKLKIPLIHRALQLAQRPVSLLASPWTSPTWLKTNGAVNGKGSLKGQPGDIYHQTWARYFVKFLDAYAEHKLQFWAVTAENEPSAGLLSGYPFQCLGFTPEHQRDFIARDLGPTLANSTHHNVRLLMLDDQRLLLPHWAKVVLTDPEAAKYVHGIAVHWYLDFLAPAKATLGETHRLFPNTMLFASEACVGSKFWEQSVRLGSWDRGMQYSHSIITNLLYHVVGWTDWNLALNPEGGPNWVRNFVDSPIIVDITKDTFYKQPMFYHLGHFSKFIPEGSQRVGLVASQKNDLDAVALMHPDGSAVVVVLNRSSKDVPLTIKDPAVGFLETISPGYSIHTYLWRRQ
3',5'-cyclic-AMP phosphodiesterase 4B (Homo sapiens), sequence (Q07343 whole entry, looked up): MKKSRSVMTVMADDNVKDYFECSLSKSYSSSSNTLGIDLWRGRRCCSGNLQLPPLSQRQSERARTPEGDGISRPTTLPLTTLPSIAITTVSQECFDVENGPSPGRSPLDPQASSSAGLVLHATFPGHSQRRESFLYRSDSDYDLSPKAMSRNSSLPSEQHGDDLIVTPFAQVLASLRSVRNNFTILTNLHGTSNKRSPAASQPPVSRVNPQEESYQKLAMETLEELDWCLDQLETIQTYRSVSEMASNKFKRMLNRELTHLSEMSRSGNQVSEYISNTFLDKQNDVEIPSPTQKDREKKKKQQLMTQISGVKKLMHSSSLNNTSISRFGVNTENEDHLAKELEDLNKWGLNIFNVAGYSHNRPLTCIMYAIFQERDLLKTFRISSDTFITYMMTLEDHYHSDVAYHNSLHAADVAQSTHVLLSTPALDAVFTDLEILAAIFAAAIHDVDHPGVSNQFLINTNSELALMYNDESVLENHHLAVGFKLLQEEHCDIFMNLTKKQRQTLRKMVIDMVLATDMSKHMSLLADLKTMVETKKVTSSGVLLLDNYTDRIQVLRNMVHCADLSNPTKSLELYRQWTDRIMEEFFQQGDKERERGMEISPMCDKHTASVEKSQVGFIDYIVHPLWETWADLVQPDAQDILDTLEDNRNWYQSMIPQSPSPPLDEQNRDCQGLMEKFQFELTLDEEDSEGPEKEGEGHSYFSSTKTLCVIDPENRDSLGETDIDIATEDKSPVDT
Cytochrome P450 3A4 (Homo sapiens), sequence (P08684 whole entry, looked up): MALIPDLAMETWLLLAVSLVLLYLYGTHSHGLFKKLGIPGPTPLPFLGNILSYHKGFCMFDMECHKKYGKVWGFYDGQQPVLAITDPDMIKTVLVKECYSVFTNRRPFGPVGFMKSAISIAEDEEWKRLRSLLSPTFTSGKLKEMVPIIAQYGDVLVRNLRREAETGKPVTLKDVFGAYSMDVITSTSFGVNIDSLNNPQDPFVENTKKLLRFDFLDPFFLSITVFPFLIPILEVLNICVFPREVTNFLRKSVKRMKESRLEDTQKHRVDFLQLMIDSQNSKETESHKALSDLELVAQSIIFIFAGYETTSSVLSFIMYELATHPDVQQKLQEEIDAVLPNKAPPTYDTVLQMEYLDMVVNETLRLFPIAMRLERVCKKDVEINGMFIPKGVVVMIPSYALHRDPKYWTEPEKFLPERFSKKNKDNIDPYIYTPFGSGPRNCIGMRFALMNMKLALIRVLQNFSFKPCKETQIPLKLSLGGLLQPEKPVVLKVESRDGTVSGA
Cytochrome P450 2C19 (Homo sapiens), sequence (P33261 whole entry, looked up): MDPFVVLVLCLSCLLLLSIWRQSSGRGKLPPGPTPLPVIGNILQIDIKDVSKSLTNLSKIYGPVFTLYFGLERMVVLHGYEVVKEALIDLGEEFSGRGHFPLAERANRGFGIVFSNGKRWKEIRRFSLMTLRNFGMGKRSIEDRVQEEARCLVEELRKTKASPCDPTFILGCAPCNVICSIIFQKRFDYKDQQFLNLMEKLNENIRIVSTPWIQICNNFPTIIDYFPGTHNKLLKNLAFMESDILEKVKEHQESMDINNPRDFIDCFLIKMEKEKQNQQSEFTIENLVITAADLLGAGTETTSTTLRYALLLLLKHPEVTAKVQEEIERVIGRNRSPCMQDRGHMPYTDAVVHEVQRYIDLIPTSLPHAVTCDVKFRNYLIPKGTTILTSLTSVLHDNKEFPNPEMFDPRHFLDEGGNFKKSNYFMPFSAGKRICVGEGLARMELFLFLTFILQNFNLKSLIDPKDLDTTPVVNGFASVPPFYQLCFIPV
Cytochrome P450 2D6 (Homo sapiens), sequence (P10635 whole entry, looked up): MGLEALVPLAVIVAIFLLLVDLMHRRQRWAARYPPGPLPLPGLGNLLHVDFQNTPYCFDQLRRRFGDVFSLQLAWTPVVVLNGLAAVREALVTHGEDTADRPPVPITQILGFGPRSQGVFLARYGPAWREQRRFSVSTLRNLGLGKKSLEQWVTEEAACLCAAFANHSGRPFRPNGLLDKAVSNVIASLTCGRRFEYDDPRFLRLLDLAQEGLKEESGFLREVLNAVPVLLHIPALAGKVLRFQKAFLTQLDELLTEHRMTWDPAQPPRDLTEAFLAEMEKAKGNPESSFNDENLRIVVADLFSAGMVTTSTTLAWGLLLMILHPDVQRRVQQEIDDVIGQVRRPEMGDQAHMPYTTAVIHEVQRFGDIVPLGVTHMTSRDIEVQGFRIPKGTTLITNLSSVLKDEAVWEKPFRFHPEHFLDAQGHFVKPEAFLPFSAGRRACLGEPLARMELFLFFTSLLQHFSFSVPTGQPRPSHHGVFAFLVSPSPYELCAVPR
Cytochrome P450 2C9 (Homo sapiens), sequence (P11712 whole entry, looked up): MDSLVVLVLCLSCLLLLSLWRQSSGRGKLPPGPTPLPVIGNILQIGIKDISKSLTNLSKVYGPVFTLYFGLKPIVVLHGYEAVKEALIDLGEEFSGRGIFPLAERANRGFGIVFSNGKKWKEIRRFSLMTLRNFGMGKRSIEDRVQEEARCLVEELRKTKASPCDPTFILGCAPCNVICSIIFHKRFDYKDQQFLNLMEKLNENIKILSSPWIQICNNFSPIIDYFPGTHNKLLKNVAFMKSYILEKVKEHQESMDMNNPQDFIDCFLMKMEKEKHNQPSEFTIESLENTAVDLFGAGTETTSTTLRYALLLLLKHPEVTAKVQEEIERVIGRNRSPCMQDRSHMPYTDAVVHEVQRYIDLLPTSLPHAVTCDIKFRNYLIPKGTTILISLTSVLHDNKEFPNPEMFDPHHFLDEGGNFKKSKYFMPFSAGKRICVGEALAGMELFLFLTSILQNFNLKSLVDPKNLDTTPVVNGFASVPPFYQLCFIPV

Consider `O=C1O[C@@H]([C@H](O)[C@H](O)[C@H](O)CO)[C@@H](O)[C@@H]1O`, for which the Potency in test [1] was greater than 11.4 µM; in test [6] it was greater than 46 µM. The values for the activity change, negative = inhibition in [2] and in test [4] were 21.3% and 6.28%, respectively. For the same compound, the Potency result in test [3], in [7], in test [8] and in test [9] was “inactive” in each case. For the same compound, in [5], the activity, negative = inhibition was -13.5%.
Consider `C/C(=N/O)c1ccc2cc(Br)c3ccccc3c2c1`, for which the Potency is greater than 11.4 µM in test [1], greater than 46 µM in test [6] and 0.0251 µM (active) in test [10]. Besides, the activity change, negative = inhibition in test [2] is 15%; in test [3], -13.6% [at 2.29 µM]; in test [4], 1.9%. For the same compound, the activity, negative = inhibition in [5] was -6.91%. The Potency entry in test [7] and in test [8] was “inactive” each time.
On to `O=S(=O)(O)c1ccc(O)c2ncccc12.O=S(=O)(O)c1ccc(O)c2ncccc12.[Zn]`, for which the Potency in test [1] is greater than 11.4 µM; in [3], 0.631 µM (active); in test [6], greater than 46 µM; in test [11] it was greater than 9.22 µM. Moreover, the activity change, negative = inhibition in test [2] was 6.49%; in test [4], -15.3%. In addition, the Potency entry in test [7] and in test [8] was “inactive” in each case.
`NCCSc1nc2ccccc2s1`: the Potency in test [1] was greater than 11.4 µM; in test [3], 0.316 µM (active); in test [6], greater than 46 µM; in [11], greater than 9.22 µM; in test [12] it was 1.58 µM (active); in [13], 3.16 µM (active). In [9], the Potency was 1.58 µM (active). The activity change, negative = inhibition in [2] was 1.91%; in test [4], 7.28%. Also, the Potency result in test [7], in test [8] and in [14] was “inactive” in each case.
As to `CN(C)[C@H]1C(=O)C(C(=O)NCN2CCCC2)=C(O)[C@]2(O)C(=O)C3=C(O)c4c(O)cccc4[C@](C)(O)[C@H]3C[C@H]12`, the Potency in test [1] is greater than 11.4 µM; in test [6], greater than 46 µM; in [11] it was greater than 9.22 µM. The activity change, negative = inhibition in test [2] is -4.67%; in [4], 6.5%. Further, the Potency entry (in [3]; in [7]; in test [8]; in the test with CP192; in the test on CP194; in the test on CP203) was “inactive” throughout. For the same compound, in the test on W2, the Potency entry is “inactive”. Further, the activity, negative = inhibition was 9.1% in test [15] (parasite line A) and 1.72% in test [15] (parasite line B).
As to `O=C(O)c1nnsc1-c1csnn1`, the Potency in [1] was greater than 11.4 µM; in test [6], greater than 46 µM; in [11], greater than 9.22 µM. For the same compound, the activity change, negative = inhibition in test [2] is 2.29%; in test [4], 4.42%. The Potency entry in test [3], in test [7] and in test [8] was “inactive” each time.
`CC(C)CSC[C@@H]1O[C@H](n2cnc3c(N)nccc32)[C@H](O)[C@@H]1O`: the results for the Potency in test [1], in test [6] and in test [11] were greater than 11.4 µM, greater than 46 µM and greater than 9.22 µM, respectively. In addition, the activity change, negative = inhibition was 4.75% in test [2] and 12.1% in [4]. Also, the Potency result in test [3], in [7] and in [8] was “inactive” in each case.
